NCOA3 inh = human NCOA3 inhibition; Q9Y6Q9; HEK293 GAL4-SRC3 luciferase reporter, luminescence; inhibition, % at 3.6 µM; actives 0.17% (n = 360,000);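 active means inhibition above a per-campaign cutoff, the mean of all compounds plus 3 SD, cut at about 60% in these data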;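 further: higher means less SRC3-driven luciferase light from the GAL4 reporter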
NCOA2 inhibitor = human SRC2 (NCOA2) inhibition; Q15596; HEK293 GAL4-SRC2 luciferase reporter, luminescence; inhibition, % at 9 µM; actives 0.17% (n = 370,000); AID 651957;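 active means inhibition above the mean inhibition of all tested compounds plus 3 SD, set per campaign, cut at about 52% in these data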
NR5A2 inv ag = suppresses constitutive activity of human LRH-1 | O00482 | HEK293T StAR-luciferase reporter, LRH-1 transfected, 24 h | inhibition, % at 3.6 µM | actives 0.13% (n = 360,000) | AID 602396;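 active means inhibition above the mean inhibition of all tested compounds plus 3 SD, cut at about 73% in these data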
SRC1 inh = human NCOA1 inhibition; Q15788; HEK293 GAL4-SRC1 luciferase reporter, luminescence; inhibition, % at 3.6 µM; actives 0.12% (n = 360,000); AID 588354;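 active means inhibition above the campaign mean plus 3 SD, with each screening campaign given its own cutoff, cut at about 60% in these data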
Shn3 inh set2 = inhibitors of Schnurri-3 3'UTR reporter in osteoblasts; Clone20 osteoblast Shn3 3'UTR firefly luciferase, 24 h; inhibition, % at 12.5 µM; actives 0.52% (n = 360,000);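 active means mean inhibition of at least 75% with every replicate also reaching 75%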
Gli-Sufu antag = antagonists of Gli-Sufu signaling; actives 0.74% (n = 340,000); inhibition, % at 5 µM; Sufu-KO-LIGHT fibroblasts, Gli luciferase reporter luminescence;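 active means inhibition above about 55%, limit read from the data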
Gli antag conf = Gli-SUFU antagonism confirmation, single concentration. shares compounds with Gli-Sufu antag. Sufu-KO-LIGHT cells, Gli luciferase reporter, luminescence. inhibition, % at 5 µM. actives 40% (n = 2,500). AID 602428;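 active means mean inhibition at 5 µM reaching about 45%, limit read from the data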
Gli cytotox = cytotoxicity counter-screen for Gli-SUFU antagonists | actives 32% (n = 2,500) | shares compounds with Gli-Sufu antag | Sufu-KO-LIGHT cells cytotoxicity, ATP luminescence | cytotoxicity, % at 5 µM | AID 651994;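 active means mean cytotoxicity at 5 µM above about 25%, limit read from the data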;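 further: cells exposed to compound overnight for roughly 16 to 18 hours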
Wnt3a counter = inhibits Wnt3a reporter, counter-screen for Gli-SUFU antagonists. shares compounds with Gli-Sufu antag. Wnt-LIGHT cells, Wnt3a-driven luciferase reporter, luminescence. inhibition, % at 6.25 µM. actives 20% (n = 2,500). AID 651995;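 active means mean inhibition above about 25%, limit read from the data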
A number is an active result; - = inactive; . = no result shown. Compounds with a hit are over-represented: about 1.1% of the library has one in this group of screens.

SMILES | NCOA3 inh | NCOA2 inhibitor | NR5A2 inv ag | SRC1 inh | Shn3 inh set2 | Gli-Sufu antag | Gli antag conf | Gli cytotox | Wnt3a counter
CC1(C)COCN1C(=O)c1ccc(C#N)cc1 | - | - | - | - | - | - | - | - | -
Cc1ccc(C[n+]2cccc(-c3ccccc3)c2)c(C)c1 | - | - | - | - | - | 84 | 84 | - | 56
COc1ccc(Nc2nc(-c3c(C)nc4ncccn34)cs2)cc1 | - | - | - | - | - | 71 | 75 | 66 | -
CCOC(=O)C1CCN(C2=C(NS(=O)(=O)c3ccc(Br)cc3)C(=O)c3ccccc3C2=O)CC1 | - | - | - | - | - | - | - | - | -
C=CCNC(=O)CN(C(=O)c1csc2ccc(Cl)cc12)c1cccc(Br)c1 | . | - | . | . | . | . | . | . | .
O=S1(=O)c2ccc(N3CCCC3)cc2Oc2ccccc2CN1Cc1cn(Cc2ccccc2C(F)(F)F)nn1 | . | - | . | . | . | . | . | . | .
Cc1cc(C[n+]2cc(Cl)ccc2N)c2ncccc2c1 | - | - | - | - | - | - | . | . | .
CCC1Sc2ccc(S(=O)(=O)CCC(=O)Nc3ccccc3Cl)cc2NC1=O (stereo unspecified) | - | - | - | - | - | - | - | - | -
Cc1ccc(S(=O)(=O)N2CCCCC2C(=O)NCc2ccco2)cc1 (stereo unspecified) | - | - | - | - | - | - | - | - | -
C=CCN1C(=O)[C@@H](CC(=O)N2CCN(C(=O)C3CC3)CC2)[C@]2(C(=O)OCC)CCCCC/C=C/12 | . | - | . | . | . | . | . | . | .
O=C(c1cc(COc2cccc3cnccc23)on1)N1CCCC(CCCO)C1 (stereo unspecified) | - | - | - | - | - | 80 | 74 | 29 | -
COC(=O)Nc1ccc(S(=O)(=O)N2CCCCC2C(=O)NCc2ccco2)cc1 (stereo unspecified) | - | - | - | - | - | - | . | . | .
Nn1c(SCC(=O)NC2CCCCC2)nnc1-c1cc(-c2ccc(F)cc2)n[nH]1 | . | - | . | . | . | . | . | . | .
Cc1ccc(S(=O)(=O)N2CCN(c3ncnc4sccc34)CC2)cc1C | - | - | - | - | 88 | - | 47 | 26 | 36
CN(CC(=O)O)S(=O)(=O)c1ccc2c(c1)n(C)c(=O)c(=O)n2C | - | - | - | - | - | 63 | - | - | -
COC(=O)[C@]12C[C@H](CC(=O)NCc3ccccc3)C(=O)N(Cc3cccc4ccccc34)C1=C[C@H](C1CCCC1)O[C@@H]2C | . | - | . | . | . | . | . | . | .
S=C(Nc1cccnc1)NC1CCCC1 | - | - | - | - | - | 59.1 | - | - | -
COc1ccccc1CNC(=O)C1CC(=O)N(c2ccc(C)c(C)c2)C1 (stereo unspecified) | - | - | - | - | - | - | . | . | .
COC(=O)[C@]12C[C@H](CC(=O)N3CCOCC3)C(=O)N(Cc3ccco3)C1=C[C@H](COCc1ccccc1)O[C@@H]2C | . | - | . | . | . | . | . | . | .
COc1ccc(-c2nnc3n2N=C(C)CS3)cc1 | - | - | - | - | - | - | . | . | .
CCCC(=O)OC12CCCN(C1)/C(=C/c1ccccc1)C2 (stereo unspecified) | . | - | . | . | . | . | . | . | .
COc1cc(/C=N\NC(=O)c2ccc(Cn3nc([N+](=O)[O-])c(Cl)c3C)o2)ccc1O | - | - | - | - | - | - | . | . | .
C[C@H](O)[C@@H]1CN2CCc3c([nH]c4c(-c5ccc6c(c5)OCO6)cccc34)[C@@H]2C[C@@H]1N(C)C(=O)Nc1ccccc1 | . | - | . | . | . | . | . | . | .
CCn1nnc(NC(=O)C(c2ccccc2)c2ccccc2)n1 | - | - | - | - | - | 59 | - | - | -
Cc1ccc(C)c(NC(=O)c2nc(Cl)ccc2Cl)c1 | - | - | - | - | - | - | . | . | .
SMILES | NCOA3 inh | NCOA2 inhibitor | NR5A2 inv ag | SRC1 inh | Shn3 inh set2 | Gli-Sufu antag | Gli antag conf | Gli cytotox | Wnt3a counter
CCOc1ccccc1NC(=S)NC(=O)CCCOc1ccc(Cl)cc1Cl | - | - | - | - | - | 65 | - | - | -
Cc1ccc2c(c1)c(C)cc[n+]2Cc1ccccc1 | - | - | - | - | - | 58 | 60 | 30 | -
COC(=O)c1cc(C(=O)N2CCN(c3cccc(C)c3C)CC2)cc([N+](=O)[O-])c1 | - | - | - | - | - | - | . | . | .
COc1ccc(S(=O)(=O)NCc2cccnc2)cc1Br | - | - | - | - | - | 59 | - | - | -
CCN1CCS/C1=C\C=C\C1=[N+](CC)CCS1 | - | - | - | - | - | 80.7 | 87.2 | 33.5 | 50.2
Cc1ccc(C(C)C)c(OCCn2c(=O)oc3ccccc32)c1 | - | - | - | - | - | 95.5 | - | - | -
CCC1SC(C)C/C(=N/NC(N)=O)C1C (stereo unspecified) | - | - | - | - | - | - | . | . | .
Cc1ccc(C)c(NC(=S)N=Nc2c(O)n(C)c3ccc(S(=O)(=O)N4CCOCC4)cc23)c1 | - | - | - | - | - | - | . | . | .
COc1ccc(/C(C)=N\NC(=O)c2ccco2)cc1 | . | - | . | . | . | . | . | . | .
CCOC(=O)C1(C(=O)OCC)Cc2c([nH]c3ccccc23)[C@]2(N1)C(=O)N(C)c1ccc(Br)cc12 | . | - | . | . | . | . | . | . | .
CC(CCc1ccccc1)NC(=O)C1CC1 (stereo unspecified) | - | - | - | - | - | 61 | - | - | -
Cc1c(NC(=O)C2CCCN(S(=O)(=O)c3c(C(C)C)cc(C(C)C)cc3C(C)C)C2)c(=O)n(-c2ccccc2)n1C (stereo unspecified) | . | - | . | . | . | . | . | . | .
COc1ccc(N2CC(C(=O)NCc3nnnn3-c3ccc(C)c(C)c3)CC2=O)cc1 (stereo unspecified) | - | - | - | - | - | - | - | - | -
CC(C)[C@H](NC(=O)[C@@H]1CCCN1)C(=O)N1CCC2CCN(S(=O)(=O)c3ccccc3)CC21 (stereo partly specified) | . | - | . | . | . | . | . | . | .
Cc1cc(Br)c(S(=O)(=O)NCc2ccncc2)cc1C | - | - | - | - | - | - | 52 | - | 26
CC1=C2NC(N)=[N+](CC3CC3)C(Cc3ccccc3)[C@@H]2n2c(=O)n(-c3ccccc3)c(=O)n2C1 (stereo partly specified) | . | - | . | . | . | . | . | . | .
CCC[C@H](CN[C@@H](CNC)[C@H](C)CC)NCCc1cc(C(F)(F)F)cc(C(F)(F)F)c1 | - | - | - | - | - | - | . | . | .
CCOc1ccc(CNC(=O)C2CCN(c3nnc(C)c4c(C)n(-c5ccc(C)cc5)nc34)CC2)cc1 | - | - | - | - | - | - | . | . | .
Cc1ccc(-n2c(SCC(=O)Nc3ccc(Oc4ccccc4)cc3)nnc2-c2ccco2)cc1 | . | - | . | . | . | . | . | . | .
O=C(COc1ccc(Br)cc1)NCCCNC(=O)c1cccnc1 | - | - | - | - | - | 59 | - | - | -
COC(=O)CNC(=O)C(C)NC(=O)OCc1ccccc1 (stereo unspecified) | - | - | - | - | - | 98.7 | - | - | -
Cc1cc(C[n+]2cc(Br)ccc2N)c2ncccc2c1 | - | - | - | - | 92 | - | 53 | 34 | -
NCC(=O)Nc1ccc(Cl)cc1C(=O)c1ccc[nH]1 | - | 56.1 | - | - | - | - | - | - | -
